Compound activity as filed in PubChem BioAssay.
Shown are actives, neighbours in structure and some others; about 5.7% of the full set was active somewhere.
MPTP block: blocks calcium-induced mitochondrial swelling; inhibition, % at 10 µM; AID 602449; isolated mouse mitochondria, Ca2+ swelling absorbance, 30 min; hit rate 1.4% among 360,000;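 active = inhibition of 50% or more, scaled per plate between neutral and stimulator controls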;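 note: 0% = DMSO wells given calcium and 100% = 1 mM EGTA wells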
FAS-TE inh: blocks the thioesterase domain of human fatty acid synthase; P49327; hit rate 0.67% among 360,000; inhibition, % at 15 µM; recombinant FAS-TE, OMFH fluorogenic substrate, fluorescence endpoint;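 active = compounds whose normalised, plate-corrected inhibition of enzyme fluorescence in the single-dose primary screen is 50% or more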;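 note: 0% = DMSO with enzyme and 100% = substrate without enzyme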
Target sequence (P49327 whole entry, looked up, the tested form may be a part): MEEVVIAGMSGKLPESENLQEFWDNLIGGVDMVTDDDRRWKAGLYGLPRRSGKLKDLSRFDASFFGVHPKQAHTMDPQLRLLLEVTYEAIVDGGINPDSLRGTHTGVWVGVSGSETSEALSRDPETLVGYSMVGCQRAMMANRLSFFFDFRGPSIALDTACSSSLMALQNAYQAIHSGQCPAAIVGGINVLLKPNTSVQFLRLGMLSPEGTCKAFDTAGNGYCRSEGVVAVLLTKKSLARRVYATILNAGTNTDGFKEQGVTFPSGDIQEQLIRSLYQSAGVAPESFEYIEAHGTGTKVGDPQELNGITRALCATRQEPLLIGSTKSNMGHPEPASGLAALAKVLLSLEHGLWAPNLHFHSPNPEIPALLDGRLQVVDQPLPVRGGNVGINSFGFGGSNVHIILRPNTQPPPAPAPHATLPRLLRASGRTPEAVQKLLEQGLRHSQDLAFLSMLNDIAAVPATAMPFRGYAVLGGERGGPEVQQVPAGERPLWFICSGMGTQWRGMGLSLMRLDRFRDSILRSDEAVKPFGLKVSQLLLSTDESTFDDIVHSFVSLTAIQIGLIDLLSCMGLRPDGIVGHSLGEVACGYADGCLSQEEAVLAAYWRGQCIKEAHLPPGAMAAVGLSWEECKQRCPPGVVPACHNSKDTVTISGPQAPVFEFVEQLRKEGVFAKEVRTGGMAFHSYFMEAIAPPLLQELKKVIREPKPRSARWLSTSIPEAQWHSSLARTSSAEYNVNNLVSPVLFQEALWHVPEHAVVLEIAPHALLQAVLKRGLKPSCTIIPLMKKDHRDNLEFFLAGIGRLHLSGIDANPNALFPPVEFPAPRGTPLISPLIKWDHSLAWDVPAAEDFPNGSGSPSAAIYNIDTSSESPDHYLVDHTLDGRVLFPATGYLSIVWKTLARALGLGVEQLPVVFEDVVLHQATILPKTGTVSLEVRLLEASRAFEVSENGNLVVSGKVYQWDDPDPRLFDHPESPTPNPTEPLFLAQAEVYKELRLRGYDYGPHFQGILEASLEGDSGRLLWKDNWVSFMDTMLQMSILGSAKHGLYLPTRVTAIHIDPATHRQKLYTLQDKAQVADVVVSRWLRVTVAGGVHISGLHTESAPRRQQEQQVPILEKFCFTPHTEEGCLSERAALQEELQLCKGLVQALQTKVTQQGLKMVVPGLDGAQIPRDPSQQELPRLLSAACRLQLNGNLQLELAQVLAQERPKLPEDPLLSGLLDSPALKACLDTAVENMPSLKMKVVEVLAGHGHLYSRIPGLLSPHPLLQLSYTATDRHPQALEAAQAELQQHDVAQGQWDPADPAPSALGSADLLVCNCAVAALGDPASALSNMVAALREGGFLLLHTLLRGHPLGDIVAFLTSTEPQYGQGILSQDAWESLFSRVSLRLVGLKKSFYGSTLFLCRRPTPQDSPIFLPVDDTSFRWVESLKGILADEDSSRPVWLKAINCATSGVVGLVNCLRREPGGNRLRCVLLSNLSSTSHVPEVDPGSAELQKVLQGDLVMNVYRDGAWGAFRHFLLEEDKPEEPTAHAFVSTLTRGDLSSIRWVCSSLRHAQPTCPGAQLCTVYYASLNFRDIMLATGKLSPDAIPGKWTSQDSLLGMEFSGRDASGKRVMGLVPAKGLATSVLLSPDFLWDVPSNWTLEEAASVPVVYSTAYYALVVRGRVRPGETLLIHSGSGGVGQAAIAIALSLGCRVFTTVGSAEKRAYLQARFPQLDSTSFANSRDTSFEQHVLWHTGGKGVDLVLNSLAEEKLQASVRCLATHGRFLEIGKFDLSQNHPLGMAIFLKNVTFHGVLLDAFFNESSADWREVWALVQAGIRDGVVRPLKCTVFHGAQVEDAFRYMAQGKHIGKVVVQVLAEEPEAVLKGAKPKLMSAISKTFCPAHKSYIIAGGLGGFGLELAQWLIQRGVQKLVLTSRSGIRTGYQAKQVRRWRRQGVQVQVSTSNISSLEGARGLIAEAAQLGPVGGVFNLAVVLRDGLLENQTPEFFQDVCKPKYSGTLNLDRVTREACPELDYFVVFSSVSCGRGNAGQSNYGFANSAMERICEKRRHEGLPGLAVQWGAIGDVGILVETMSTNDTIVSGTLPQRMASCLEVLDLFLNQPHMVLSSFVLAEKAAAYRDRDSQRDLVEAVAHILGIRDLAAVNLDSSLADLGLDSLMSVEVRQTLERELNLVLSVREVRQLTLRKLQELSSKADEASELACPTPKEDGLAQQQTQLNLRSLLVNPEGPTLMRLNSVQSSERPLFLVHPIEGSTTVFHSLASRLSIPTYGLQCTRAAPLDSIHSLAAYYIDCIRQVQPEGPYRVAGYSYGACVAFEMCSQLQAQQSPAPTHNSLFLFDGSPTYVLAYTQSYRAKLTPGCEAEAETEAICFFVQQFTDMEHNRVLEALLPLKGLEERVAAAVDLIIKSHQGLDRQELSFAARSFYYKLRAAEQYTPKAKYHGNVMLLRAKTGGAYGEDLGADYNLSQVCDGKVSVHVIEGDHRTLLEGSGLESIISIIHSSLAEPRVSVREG
Myeloid diff 2: myeloid differentiation induction. ER-HoxA9 myeloid progenitors, lysozyme-GFP differentiation, flow cytometry. calls only at 10 µM. hit rate 1% among 360,000;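 active = normalized GFP-positive differentiation at or above the plate's own cutoff, the solvent-only control mean plus 3 SD; inconclusive = no clear call, values can overlap the other calls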;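 note: cells exposed to compound for four days before flow analysis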
NR3A LBD binder: NR3A (human) ligand-binding domain modulation | NR3A LBD differential scanning fluorimetry, Tm shift; 0% = protein alone, 100% = glycine-bound protein | hit rate 2.5% among 340,000 | Tm shift relative to glycine control, % at 25 µM | AID 1259313;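 active = melting temperature shift of at least 10% of the positive control shift, at one fixed dose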
rCAG binder: r(CAG) repeat RNA binding. inhibition, % at 3 µM. TO-PRO-1 dye displacement fluorescence. hit rate 1.3% among 370,000. AID 651821;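 active = inhibition above the plate cutoff, the mean of all test compounds on that plate plus 3 SD, cut at about 35% in these data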;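 note: 0% = DMSO alone and 100% = 100 µM mitoxantrone as full dye displacement; higher means more dye released from RNA so lower well fluorescence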
MPTP counter: Rhodamine 123 counter-screen of mitochondrial pore hits. hit rate 78% among 5,000. inhibition, % at 10 µM. AID 624504. isolated mitochondria, membrane potential, Rhodamine 123 fluorescence. shares compounds with MPTP block; in the data active = inhibition above about 22%;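 note: 0% = DMSO vehicle and 100% = positive control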
MPTP abs DR: MPTP inhibition, dose response swelling confirmation | AID 651561 | isolated mitochondria swelling, absorbance | hit rate 58% among 780 | shares compounds with MPTP block | IC50, µM; in the data active = IC50 below about 20 µM
MPTP counter DR: counter-screen for mitochondrial permeability transition pore inhibitors, dose response; AID 651564; isolated mitochondria counterscreen, fluorescence read-out; hit rate 49% among 780; IC50, µM; shares compounds with MPTP block; in the data active = IC50 below about 80 µM
Starred values were filed as active, the others as inactive; i = inactive; ? = inconclusive; . = no result given; + = active, no number.

SMILES | MPTP block | FAS-TE inh | Myeloid diff 2 | NR3A LBD binder | rCAG binder | MPTP counter | others
COc1cccc(CNC(=O)[C@H]2CCCN2C(=O)[C@H]2CCCN2C(=O)c2ccc(F)c(C(F)(F)F)c2)c1 | . | . | . | . | -2.2 | .
CCOc1ccccc1N(CC(=O)NCCSCc1ccco1)S(=O)(=O)c1ccccc1 | -1.1 | 9.5 | i | 1.9 | -1.6 | .
CCCc1ccc(Oc2cn[nH]c2-c2ccc(O)cc2O)cc1 | 63.9* | -150.1 | i | 28.2* | 13.2 | 39.3*
O=C1c2cccc(O)c2C(=O)c2c(O)cc(CO)cc21 | . | . | . | 2.1 | . | .
Cn1c(=O)c2c(nc(NCCOc3ccc(C(C)(C)C)cc3)n2C)n(C)c1=O | 101.1* | 42.3 | i | -1.3 | -1.4 | 6.3 | MPTP abs DR=2.3*;MPTP counter DR=36.4*
COc1ccc([C@@H]2CC(=O)c3c(O)cc(O)cc3O2)cc1O | -4.0 | -4.5 | i | -2.5 | 5.9 | .
CC(C)=CCc1c(O)cc(O)c2c1OC(c1ccc(O)cc1)CC2=O (centres undefined) | 0.8 | 16.3 | i | 4.6 | 3.3 | .
CCCc1ccc(-c2cc(NC(=O)Cc3c(C)[nH]c4ccccc34)ccc2Nc2cccnc2)cc1 | . | . | . | . | 12.5 | .
COC1=C[C@H](C(=O)NCc2ccc(OC)cc2)C(C)C(c2ccccc2)CC1=O (some centres undefined) | . | . | . | . | 7.2 | .
CCN(CC)S(=O)(=O)c1cc([N+](=O)[O-])ccc1NNC(=O)Nc1ccc(F)cc1 | 85.6* | 5.2 | i | 3.8 | 8.1 | 91.6*
CCN1/C(=C/c2ccc3cc(C)ccc3[n+]2CC)Sc2ccccc21 | 105.0* | -34.2 | ? | -2.8 | -143.3 | 96.3*
O=C(CN1C(=O)NC(Cc2ccccc2)C1=O)Nc1ccccc1F (centres undefined) | -1.4 | -6.2 | i | -4.1 | -1.2 | .
COc1ccc2[nH]c3c(NCCC4=CCCCC4)ncnc3c2c1 | 94.1* | 2.7 | ? | -0.3 | 4.6 | 92.8*
COC(=O)CSc1ccc2nnc(-c3ccc(OC)c(OC)c3)n2n1 | -1.5 | -4.5 | i | -1.2 | -0.1 | .
O=C(Nc1ccccc1)Nc1nc2ncccn2c1-c1ccc(C(F)(F)F)cc1 | . | . | . | . | 4.4 | .
COC[C@@H]1CCCN1c1ccc2c(c1)OCCCN(C1CC1)S2(=O)=O | . | . | . | . | 2.2 | .
O=C(Nc1ccncc1)Nc1ccc(Cl)cc1 | 55.1* | 1.1 | i | 26.1* | 4.4 | 97.7*
CCOC(=O)N[C@H](C(=O)N1CCC[C@H]1C(=O)NC1CCCC1)C1CCCCC1 | . | . | . | . | -0.9 | .
O=C(NC(=S)Nc1ccc(S(=O)(=O)Nc2nccs2)cc1)c1cccnc1 | 1.7 | -5.9 | i | 0.8 | 7.1 | .
O=C(Cc1ccc(S(=O)(=O)N2CCCCC2)s1)Nc1ccc(F)c(F)c1 | 67.3* | 23.9 | i | 3.0 | 11.0 | 83.0*
O=C(c1ccc2c(=O)n(C3CCCC3)c(=S)[nH]c2c1)N1CCc2ccccc21 | 79.6* | 3.3 | i | -2.7 | 0.5 | 68.6*
Clc1ccc(-c2nnc(CSc3nnc(-c4cccs4)n3Cc3ccccc3)o2)cc1 | 91.5* | 24.1 | i | 0.3 | -4.2 | 89.1*
O=C(O)C1CCCCC1C(=O)N1CC=C(c2ccccc2)CC1 (centres undefined) | 73.9* | -6.0 | i | -0.2 | 4.8 | 10.9 | MPTP abs DR=>100;MPTP counter DR=>80
CC(C)(C)c1ccc(-c2nnc(SCCC#N)n2C2CCCC2)cc1 | 69.1* | 30.0 | i | 2.1 | -4.5 | 15.1 | MPTP abs DR=i;MPTP counter DR=22.8*
CCc1cc(=S)n2c([nH]c3ccccc32)c1C#N | 100.6* | 28.6 | i | 7.3 | . | 68.5*
COC(=O)[C@]12C[C@H](CC(=O)NCc3ccc(OC)c(OC)c3)C(=O)N(CCC3=CCCCC3)C1=C[C@H](C(C)C)O[C@@H]2C1CC1 | . | . | . | . | 2.5 | .
Oc1ccccc1C=NN1CCN(Cc2ccccc2)CC1 | . | . | . | . | -1.4 | .
O=C(Nc1cccc(Cl)c1)OCc1cn(-c2ccc(Cl)cc2)nn1 | -0.5 | -9.6 | i | -2.5 | -2.2 | .
CC(C)(C)c1ccc(OCC(O)CN2CCOCC2)cc1 (centres undefined) | 0.9 | -3.5 | i | 2.5 | -5.7 | .
COc1ccc(NC(=S)Nc2ccc3snnc3c2)cc1 | 73.3* | 13.6 | i | 28.4* | 10.5 | 78.5*
